Structures are written as SMILES. Inconclusive results are not listed. A call without a number means that no potency is given here. Activity calls are given as the source filed them. Calls come from the whole dose curve; as a rule, active = well fitted inhibition curve with a large enough effect; inconclusive = small, poorly fitted or top-dose-only effect; inactive = no such curve, though single readings can be large or run the other way.
Potency is the fitted concentration of half-maximal effect.

One test concerns Zika virus NS2B-NS3 protease (unlinked complex). The experiment in a line: Primary screen GU Rhodamine qHTS for Zika virus inhibitors: Unlinked NS2B-NS3 protease assay (AID 1347159). Note: nearly all actives have a fitted effect of over 60% in size. The conditions noted are these: Recombinant ZIKV NS2B-NS3 protease, Rhodamine110 substrate fluorescence; series mostly up to 107 µM. The procedure, abridged:
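In dose–response format, inhibition of unlinked protease (25 nM) was measured with 1.5 microM bis-peptide Rhodamine110 substrate. Aprotinin served as the intraplate control.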
Turning to `O=C(c1cc(Cc2n[nH]c(=O)c3ccccc23)ccc1F)N1CCN(C(=O)C2CC2)CC1`, the Potency entry is “inactive”.
Still for that read-out and setting: the value for `CNCc1ccc(-c2[nH]c3cc(F)cc4c3c2CCNC4=O)cc1` was “inactive”; that for `COc1ccccc1[C@H](c1cccc2ccccc12)[C@@](C)(C#N)C(=O)N1CCC(c2cccc(C(F)(F)F)c2)CC1` was “inactive”; that for `CNC(=O)c1ccc(C)c(-n2c(C)cc(OCc3ccc(F)cc3F)c(Br)c2=O)c1` was “inactive”.
As for `C[C@@H]1CN(Cc2ccc(F)cc2)[C@@H](C)CN1C(=O)c1cc2c(C(=O)C(=O)N(C)C)cn(C)c2cc1Cl`, the Potency result was “inactive”.
Regarding `COc1cc2c(cc1OC)CN(CCc1ccc(NC(=O)c3cccc4c(=O)c5cccc(OC)c5[nH]c34)cc1)CC2`, the Potency was 39.8 µM (active).
On the same count and under the same terms, the value for `CS(=O)(=O)c1ccc(C(=O)Nc2ccc(Cl)c(-c3ccccn3)c2)c(Cl)c1` was “inactive”.
On the same count and under the same terms, the value for `CC1(C)Cc2c(-c3ccccc3)c(-c3ccc(Cl)cc3)c(CC(=O)O)n2C1` was 10 µM (active); that for `O=C1CCCC2=C1C(c1[nH]ncc1Cl)N=C(Nc1nc3ccccc3o1)N2` (centres undefined) was “inactive”; that for `CN(C)C(=O)c1ccc(S(=O)(=O)c2ccc(NC(=O)[C@@](C)(O)C(F)(F)F)c(Cl)c2)cc1` was “inactive”.
Still for that read-out and setting: the value for `Cc1cc(SCc2sc(-c3ccc(C(F)(F)F)cc3)nc2C)ccc1OCC(=O)O` was 3.55 µM (active); that for `COc1cc(Nc2ncc3c(n2)-c2ccc(Cl)cc2C(c2c(F)cccc2OC)=NC3)ccc1C(=O)O` was 20 µM (active).
In the case of `COc1cccc2cc(-c3nc(C4CCC(C(=O)O)CC4)n4ncnc(N)c34)[nH]c12` (centres undefined), the Potency result was “inactive”.
Same read-out and setting: the value for `CC(C)(N)C(=O)N[C@H](COCc1ccccc1)C(=O)N1CCC2(CC1)CN(S(C)(=O)=O)c1ccccc12` was “inactive”; that for `CS(=O)(=O)c1cccc(CNc2nc(Nc3ccc4c(c3)CCC(=O)N4)ncc2C(F)(F)F)c1` was “inactive”; that for `Cc1cnc(Nc2ccc(OCCN3CCCC3)cc2)nc1Nc1cccc(S(=O)(=O)NC(C)(C)C)c1` was “inactive”.
Consider `CCCc1nn(C)c2c(=O)[nH]c(-c3cc(S(=O)(=O)N4CCN(C)CC4)ccc3OCC)nc12`, for which the Potency entry is “inactive”.
As to `COc1nc(-c2ccc3c(c2)OCO3)n(-c2ccc(NC(=O)CSc3ccccc3)cc2)n1`, the Potency result is “inactive”.
For `CN(C)c1ccc(Nc2nc(N)n(C(=O)c3c(F)cccc3F)n2)cc1`, the Potency result is “inactive”.
Regarding `OCCn1cc(-c2cnc3nnn(Cc4ccc5ncccc5c4)c3n2)cn1`, the Potency was 50.1 µM (active).
For the molecule `Cn1cnc2c(F)c(Nc3ccc(Br)cc3Cl)c(C(=O)NOCCO)cc21`, the Potency entry was “inactive”.
The same measure, in the same setting: the value for `COc1ccc(CCN2CCN(CCCc3ccccc3)CC2)cc1OC` was “inactive”.
`O=C(NOC[C@H](O)CO)c1ccc(F)c(F)c1Nc1ccc(I)cc1F`: the Potency was 22.4 µM (active).
In the case of `S=C(NCc1ccc2c(c1)OCO2)N1CCN(c2ncnc3c2oc2ccccc23)CC1`, the Potency entry is “inactive”.
Turning to `Cc1ccnc(NS(=O)(=O)c2ccc(NC(=O)Nc3ccc(S(=O)(=O)Nc4nccc(C)n4)cc3)cc2)n1`, the Potency entry was “inactive”.

For the next test, the system named is Zika virus NS2B-NS3 protease (linked construct). Nature of the test: Primary screen NINDS Rhodamine qHTS for Zika virus inhibitors (AID 1347160). Note: nearly all actives have a fitted effect of over 55% in size. The settings on record: purified NS2B-NS3 protease, Rhodamine110 substrate fluorescence; series mostly up to 57.1 µM. The procedure, abridged:
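Each compound, titrated, sat 15 min with 25 nM linked protease before 1.5 microM Rhodamine110 substrate went in. Fluorescence gain over the next 15 min, in pH 8.0 Tris with Tween 20, gave Hill-fitted curves.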
As to `CCOc1ccn(-c2ccc(F)cc2)c(=O)c1C(=O)Nc1ccc(Oc2ccnc(N)c2Cl)c(F)c1`, the Potency entry was “inactive”.
Same read-out and setting: the value for `CC(C)(Sc1ccc(CCN(CCCCC2CCCCC2)C(=O)NC2CCCCC2)cc1)C(=O)O` was 3.98 µM (active).
Same read-out and setting: the value for `CC(C)OC(=O)C1=CN(C(=O)c2ccc(F)c(F)c2)CC(C)(C)c2c1[nH]c1ccccc21` was “inactive”; that for `CCc1cc(Nc2nccc(-c3c(-c4ccc(OC)c(C(=O)Nc5c(F)cccc5F)c4)nc4ccccn34)n2)c(OC)cc1N1CCC(N2CCN(S(C)(=O)=O)CC2)CC1` was “inactive”; that for `CC1(C)CNc2cc(NC(=O)c3cccnc3NCc3ccncc3)ccc21` was “inactive”.
For `Cn1cc(-c2ccc3nnc(C(F)(F)c4ccc5ncccc5c4)n3n2)cn1`, the Potency entry was “inactive”.
The same measure, in the same setting: the value for `COc1c(Cl)cc2c([nH]c3cnccc32)c1NC(=O)c1cccnc1C` was “inactive”; that for `COc1cc(Oc2ccnc3cc(OC)c(OC)cc23)ccc1NC(=O)NC(C)c1nccs1` (centres undefined) was “inactive”.
Turning to `O=C(c1cc(Cc2n[nH]c(=O)c3ccccc23)ccc1F)N1CCN(C(=O)C2CC2)CC1`, the Potency result was “inactive”.
Same read-out and setting: the value for `CNCc1ccc(-c2[nH]c3cc(F)cc4c3c2CCNC4=O)cc1` was “inactive”; that for `COc1ccccc1[C@H](c1cccc2ccccc12)[C@@](C)(C#N)C(=O)N1CCC(c2cccc(C(F)(F)F)c2)CC1` was “inactive”; that for `CNC(=O)c1ccc(C)c(-n2c(C)cc(OCc3ccc(F)cc3F)c(Br)c2=O)c1` was “inactive”.
On the same count and under the same terms, the value for `C[C@@H]1CN(Cc2ccc(F)cc2)[C@@H](C)CN1C(=O)c1cc2c(C(=O)C(=O)N(C)C)cn(C)c2cc1Cl` was “inactive”.
Same read-out and setting: the value for `COc1cc2c(cc1OC)CN(CCc1ccc(NC(=O)c3cccc4c(=O)c5cccc(OC)c5[nH]c34)cc1)CC2` was “inactive”; that for `CS(=O)(=O)c1ccc(C(=O)Nc2ccc(Cl)c(-c3ccccn3)c2)c(Cl)c1` was “inactive”; that for `O=C1CCCC2=C1C(c1[nH]ncc1Cl)N=C(Nc1nc3ccccc3o1)N2` (centres undefined) was “inactive”.
In the case of `CN(C)C(=O)c1ccc(S(=O)(=O)c2ccc(NC(=O)[C@@](C)(O)C(F)(F)F)c(Cl)c2)cc1`, the Potency result was “inactive”.
On the same count and under the same terms, the value for `COc1cc(Nc2ncc3c(n2)-c2ccc(Cl)cc2C(c2c(F)cccc2OC)=NC3)ccc1C(=O)O` was “inactive”; that for `COc1cccc2cc(-c3nc(C4CCC(C(=O)O)CC4)n4ncnc(N)c34)[nH]c12` (centres undefined) was “inactive”.
Same read-out and setting: the value for `CC(C)(N)C(=O)N[C@H](COCc1ccccc1)C(=O)N1CCC2(CC1)CN(S(C)(=O)=O)c1ccccc12` was “inactive”; that for `CS(=O)(=O)c1cccc(CNc2nc(Nc3ccc4c(c3)CCC(=O)N4)ncc2C(F)(F)F)c1` was “inactive”; that for `Cc1cnc(Nc2ccc(OCCN3CCCC3)cc2)nc1Nc1cccc(S(=O)(=O)NC(C)(C)C)c1` was “inactive”.
Consider `CCCc1nn(C)c2c(=O)[nH]c(-c3cc(S(=O)(=O)N4CCN(C)CC4)ccc3OCC)nc12`, for which the Potency result is “inactive”.
The same measure, in the same setting: the value for `COc1nc(-c2ccc3c(c2)OCO3)n(-c2ccc(NC(=O)CSc3ccccc3)cc2)n1` was “inactive”.
Consider `CN(C)c1ccc(Nc2nc(N)n(C(=O)c3c(F)cccc3F)n2)cc1`, for which the Potency entry was “inactive”.
`OCCn1cc(-c2cnc3nnn(Cc4ccc5ncccc5c4)c3n2)cn1`: the Potency entry was “inactive”.
On the same count and under the same terms, the value for `Cn1cnc2c(F)c(Nc3ccc(Br)cc3Cl)c(C(=O)NOCCO)cc21` was “inactive”; that for `COc1ccc(CCN2CCN(CCCc3ccccc3)CC2)cc1OC` was “inactive”.
Same read-out and setting: the value for `S=C(NCc1ccc2c(c1)OCO2)N1CCN(c2ncnc3c2oc2ccccc23)CC1` was “inactive”.

The record behind these values is PubChem BioAssay (NCATS).
